# Test results from PubChem BioAssay.
# Several values for one entry are separate records, joined by “and”; a condition that tells them apart may be missing. Equal values may be shown once. Activity calls are given as the source filed them. Unless noted, how the calls were made is not given here.
# How the values were obtained:
# [1] = hESC survival regulators, cell-based (AID 493140); details: human embryonic stem cell survival screen; stronger effect = higher value;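 further: cells exposed to compounds for four days before counting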
# [2] = sensitizers of A549 cells to miR-34 induction, primary screen, imaging, A549 dox-inducible miR-34, nuclei and caspase counts (AID 1347080;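 active means compounds whose cell count with miR-34 switched on is under 0.7 times the count with it off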); details: A549 miR-34 inducible, Hoechst nuclei count, 48 h
# [3] = inhibitors of Cryptococcus chitosan production, flow cytometry, Cibacron Brilliant Red staining (AID 1347148); details: Cryptococcus neoformans chitosan, stronger effect = lower value; at 10 µM unless noted;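 further: compound exposure lasted three days at 37 degrees C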
# [4] = circadian clock period modulators, cell-based, LOPAC library, luminescence reporter (AID 2774); details: circadian reporter cells, at 7 µM, actives lie on both sides;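 further: values are relative to mean of DMSO wells on each plate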
# [5] = tested on: Hepatitis C virus NS3 helicase; assay: HCV NS3 helicase inhibitors, primary screen, biochemical, fluorescence polarization, LOPAC1280 library (AID 687035; in the data active means inhibition above about 37%); details: Purified HCV NS3 helicase, Cy5-dT15 ssDNA binding fluorescence polarization; stronger effect = higher value; concentration not given here
# [6] = Cy5 fluorescence quenching or enhancement artefacts, artefact control for HCV NS3 helicase inhibitor project, biochemical, LOPAC1280 (AID 687037); details: Cy5-DNA-NS3h complex fluorescence interference counterscreen
# [7] = phospholipid biosynthesis inhibitors in animal cells, primary screen, cell-based, LOPAC library, screen 4 (AID 1347384); details: phospholipid biosynthesis inhibition screen, at 10 µM
# [8] = viability rescue of complex I mutant cybrids, primary screen, cell-based, galactose medium, ATP luminescence (AID 1645843;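 active means z-score of at least 1.8 in each of two replicates, scored against plate mean and spread of sample wells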;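 further: positive z means more ATP and so rescue of galactose-driven cybrid death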); details: complex I mutant cybrid cells, 72 h, stronger effect = higher value
# [9] = liver-stage malaria parasite growth inhibition, primary screen, cell-based, HepG2, luciferase luminescence, HepG2 viability (AID 624349; in the data active means parasite load remaining mostly below about 12%, no sharp cut-off; inactive means mostly above about 10%;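 further: 100% = mean of DMSO negative control wells on the same plate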); details: P. berghei liver stage in HepG2, luciferase luminescence, concentration not given here; parasite load remaining: stronger effect = lower value; viability: measured here: HepG2 viability without parasites
# [10] = survival rescue of mitochondrial mutant cells in low glucose, primary screen, MELAS cybrids, Rieske KO mouse fibroblasts, CellTiter-Glo (AID 1508586;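 active means mean z-score across replicates of 1.96 or higher in either the MELAS or the Rieske mutant cell line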;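 further: z relative to plate mean and SD of compound and empty wells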)
# [11] = stronger effect = lower value, cell number ratio, induced over uninduced
# [12] = measured here: relative caspase fold change +Dox/-Dox
# [13] = measured here: total cells with miR-34 induction, stronger effect = lower value
# [14] = measured here: total cells without miR-34 induction
# [15] = MELAS cybrid survival, CellTiter-Glo 48 h, stronger effect = higher value
# [16] = Rieske KO mouse fibroblast survival, CellTiter-Glo 72 h
SMILES,survival [1],"fold change [2, 11]","fold change [2, 12]","cell count [2, 13]","cell count [2, 14]",fold fluorescence [3],period change [4],inhibition [5],fluorescence ratio (interference) [6],outcome [7],z-score [8],parasite load remaining [9],viability [9],"z-score [10, 15]","z-score [10, 16]"
CCCCC[C@H](O)/C=C/C1=C(C/C=C\CCCC(=O)O)C(=O)CC1,130 (inactive),0.969 (inactive) and 0.886 (inactive),1.57 and 1.52,6100 and 5600,6300 and 6320,3.98 (inactive),–,–,–,–,–,–,–,–,–
CCCCCCCCCCCCC/C=C/[C@@H](O)[C@H](CO)NCCCCCCCC,61.3 (inactive),0.925 (inactive) and 1 (inactive),1.2 and 0.737,5120 and 5820,5540 and 5810,10.3 (inactive),–,–,–,–,–,–,–,–,–
CCCCC[C@H](O)/C=C/[C@@H]1[C@@H](C/C=C\CCCC(=O)O)[C@H](O)C[C@H]1O,98.1 (inactive),0.925 (inactive) and 0.811 (inactive) and 0.869 (inactive),1.48 and 1.52 and 1.28,5990 and 4790 and 5310,6480 and 5900 and 6110,–,–,–,–,–,–,–,–,–,–
O=c1onc2n1-c1cc(Br)ccc1OC2,–,1.09 (inactive) and 0.947 (inactive),1.04 and 0.916,11200 and 5950,10300 and 6280,–,0.015 h (inactive),-4% (inactive),1 (inactive),inactive,0.095 (inactive),–,–,–,–
CN(C)S(=O)(=O)c1ccc2c(c1)/C(=C/c1cc3c([nH]1)CCCC3)C(=O)N2,–,0.998 (inactive) and 0.964 (inactive),1 and 1.24,3800 and 4420,3810 and 4590,–,-0.01 h (inactive),-2% (inactive),1 (inactive),active,1 (inactive),43.1% (inactive),152%,–,–
CCCC1CC(C(=O)NC(C(C)Cl)C2OC(SC)C(O)C(O)C2O)N(C)C1 (centres undefined),–,0.887 (inactive) and 0.926 (inactive) and 0.928 (inactive),0.463 and 0.824 and 1.2,8440 and 7670 and 9370,9520 and 8280 and 10100,–,–,–,–,–,-0.495 (inactive),–,–,0.443 (inactive) and -0.35 (inactive) and -0.364 (inactive),-0.229 and -0.0713 and 0.118
CC1CNCCN1S(=O)(=O)c1cccc2cnccc12 (centres undefined),216 (active),1.06 (inactive) and 1.03 (inactive),1.18 and 0.538,11400 and 1600,10700 and 1550,–,0.05 hour (inactive) and -0.065 hour (inactive),-1% (inactive),0.9 (inactive),inactive,-1.29 (inactive),–,–,–,–
O=C(c1ccc(OCCCc2cnc[nH]2)cc1)C1CC1,–,0.955 (inactive) and 1.01 (inactive),1.12 and 0.82,9150 and 7760,9580 and 7660,–,–,-3% (inactive),1 (inactive),inactive,-1.01 (inactive),–,–,-0.324 (inactive),-0.0656
